# Assay results published in PubChem BioAssay (NCI).
# About 79,000 compounds went through this panel and 15% of them were active in at least one assay; those are over-represented in the sample as a whole. Values without a mark were called inactive. Active and inactive are the calls of the source. Rule as the data show it: active = growth inhibition above about 70%; inactive = the rest.
# Assays:
# [1] = NCI Yeast Anticancer Drug Screen. Data for the rad52 strain (AID 147);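 also: 0% = growth of vehicle-treated control cultures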; conditions: S. cerevisiae rad52 mutant growth inhibition, hits give high values
# Procedure, shortened: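 Growth of repair-deficient yeast cells was compared between compound-treated and vehicle-treated cultures to give percent inhibition.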
# [2] = NCI Yeast Anticancer Drug Screen. Data for the rad50EPP+ strain (AID 151);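 also: 0% = growth of vehicle-treated control cultures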; conditions: S. cerevisiae rad50 mutant strain, hits give high values
# Procedure, shortened: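 Measured: growth inhibition of rad50EPP+ yeast. Reference: vehicle-treated controls. Screen uses strains with defined genetic alterations in DNA damage repair or cell cycle control.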
# [3] = NCI Yeast Anticancer Drug Screen. Data for the mgt1 strain (AID 153); conditions: S. cerevisiae mgt1 mutant growth inhibition, hits give high values
# Procedure, shortened: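 Compounds were applied to mgt1 mutant yeast, and growth was then compared against vehicle-treated control cultures to give percent inhibition.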
# [4] = NCI Yeast Anticancer Drug Screen. Data for the rad50 strain (AID 155);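 also: 0% = growth of vehicle-only cultures of the same strain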; conditions: S. cerevisiae rad50 strain growth inhibition, hits give high values
# Procedure, shortened: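 Cells are treated with compound, grown, and their growth is then scored against vehicle-only cultures of the same repair-deficient yeast strain.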
# [5] = NCI Yeast Anticancer Drug Screen. Data for the mec2-1 strain (AID 157); conditions: S. cerevisiae mec2-1 strain, hits give high values
# Procedure, shortened: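 Compounds were applied to mec2-1 yeast cells. Their growth was then compared with that of vehicle-treated cultures to give growth inhibition.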
# [6] = NCI Yeast Anticancer Drug Screen. Data for the rad14 strain (AID 159);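 also: 0% = growth of vehicle-treated control cultures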; conditions: S. cerevisiae rad14 strain growth inhibition, hits give high values
# Procedure, shortened: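 Readout: yeast growth inhibition, referenced to vehicle-only cultures. Strain bears a defined alteration in DNA damage repair.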
# [7] = NCI Yeast Anticancer Drug Screen. Data for the sgs1 mgt1 strain (AID 161);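 also: 0% = growth of cultures given vehicle only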; conditions: S. cerevisiae sgs1 mgt1 strain, hits give high values
# Procedure, shortened: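 This yeast growth screen uses a strain with defined DNA-repair lesions; compound-treated growth is compared with vehicle-treated growth.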
# [8] = NCI Yeast Anticancer Drug Screen. Data for the CLN2oe strain (AID 163);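 also: 0% = growth of vehicle-only control cultures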; conditions: S. cerevisiae CLN2oe strain, hits give high values
# Procedure, shortened: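 Cells of an engineered yeast line with disturbed cell-cycle regulation are treated with compound. Inhibition of growth is then calculated relative to the vehicle-treated reference.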
# [9] = NCI Yeast Anticancer Drug Screen. Data for the cln2 rad14 strain (AID 165);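 also: 0% = growth equal to vehicle treated cultures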; conditions: S. cerevisiae cln2 rad14 strain, hits give high values
# Procedure, shortened: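 Strain: cln2 rad14 yeast, altered in cell cycle control and DNA damage repair. Read-out: growth inhibition vs vehicle.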
# [10] = NCI Yeast Anticancer Drug Screen. Data for the bub3 strain (AID 167); conditions: S. cerevisiae bub3 mutant strain, hits give high values
# Procedure, shortened: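 Part of a panel of yeast mutants defective in DNA damage repair or cell cycle regulation. Each strain is grown with compound, and inhibition is calculated relative to solvent-treated cultures.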
# [11] = NCI Yeast Anticancer Drug Screen. Data for the wt2 strain (AID 169);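 also: 0% = growth of vehicle-treated yeast cultures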; conditions: S. cerevisiae wt2 strain growth inhibition, hits give high values
# Procedure, shortened: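 Growth of compound-treated yeast is measured and expressed as inhibition relative to vehicle-only controls.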
# [12] = NCI Yeast Anticancer Drug Screen. Data for the mlh1 strain (AID 171);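 also: 0% = growth of vehicle-treated control cultures of the same strain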; conditions: S. cerevisiae mlh1 strain growth inhibition, hits give high values
# Procedure, shortened: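 Test agents were incubated with yeast bearing a defined DNA damage repair or cell cycle control alteration; values are growth inhibition normalised to vehicle-treated cultures.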
# [13] = NCI Yeast Anticancer Drug Screen. Data for the sgs1 strain (AID 173);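 also: 0% = growth of vehicle-only control cultures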; conditions: S. cerevisiae sgs1 mutant, hits give high values
# Procedure, shortened: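 Strain with an altered DNA repair or cell cycle pathway exposed to compound. Growth then measured. Value = inhibition versus vehicle control.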
# [14] = NCI Yeast Anticancer Drug Screen. Data for the mlh1 rad18 strain (AID 175); conditions: S. cerevisiae mlh1 rad18 strain growth inhibition, hits give high values
# Procedure, shortened: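 A repair-deficient yeast strain is exposed to test compound, and growth is scored relative to vehicle-treated controls.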
# [15] = NCI Yeast Anticancer Drug Screen. Data for the rad18 strain (AID 177); conditions: S. cerevisiae rad18 mutant growth inhibition, hits give high values
# Procedure, shortened: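 DNA-repair-defective yeast; compound treatment; growth inhibition scored against vehicle.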
# [16] = NCI Yeast Anticancer Drug Screen. Data for the wt1 strain (AID 149);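 also: 0% = growth of vehicle-treated wt1 cultures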; conditions: S. cerevisiae wt1 strain (SPY 50644) growth inhibition, hits give high values
# Procedure, shortened: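 The wt1 strain was treated with compounds, and growth was compared with vehicle-treated cultures to give inhibition.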
# [17] = at 5.0 µM (retest, dose inferred, filed as 0.5)
# [18] = at 50.0 µM (retest, dose inferred, filed as 5.0)
smiles,measurement,setting,value
O=C(Cc1csc2[n+]1C(=O)/C(=C/c1ccc(Cl)cc1)S2)Nc1ccccc1,growth inhibition,[1]; at 1.2 µM,15%
same,growth inhibition,[1]; at 3.7 µM,4%
same,growth inhibition,[1]; at 11.0 µM,20%
same,growth inhibition,[1]; at 33.0 µM,49%
same,growth inhibition,[1]; at 100.0 µM,87% (active)
same,growth inhibition,[2]; at 1.2 µM,2%
same,growth inhibition,[2]; at 3.7 µM,8%
same,growth inhibition,[2]; at 11.0 µM,34%
same,growth inhibition,[2]; at 33.0 µM,65%
same,growth inhibition,[2]; at 100.0 µM,75% (active)
same,growth inhibition,[3]; at 1.2 µM,-1%
same,growth inhibition,[3]; at 3.7 µM,1%
same,growth inhibition,[3]; at 11.0 µM,7%
same,growth inhibition,[3]; at 33.0 µM,54%
same,growth inhibition,[3]; at 100.0 µM,87% (active)
same,growth inhibition,[4]; at 1.2 µM,-2%
same,growth inhibition,[4]; at 3.7 µM,1%
same,growth inhibition,[4]; [17],24%
same,growth inhibition,[4]; at 11.0 µM,9%
same,growth inhibition,[4]; at 33.0 µM,43%
same,growth inhibition,[4]; [18],98% (active)
same,growth inhibition,[4]; at 50.0 µM,98.5% (active)
same,growth inhibition,[4]; at 100.0 µM,78% (active)
same,growth inhibition,[5]; at 1.2 µM,-3%
same,growth inhibition,[5]; at 3.7 µM,5%
same,growth inhibition,[5]; [17],25%
same,growth inhibition,[5]; at 11.0 µM,13%
same,growth inhibition,[5]; at 33.0 µM,39%
same,growth inhibition,[5]; [18],99% (active)
same,growth inhibition,[5]; at 50.0 µM,98.8% (active)
same,growth inhibition,[5]; at 100.0 µM,62%
same,growth inhibition,[6]; at 1.2 µM,0%
same,growth inhibition,[6]; at 3.7 µM,4%
same,growth inhibition,[6]; at 11.0 µM,10%
same,growth inhibition,[6]; at 33.0 µM,33%
same,growth inhibition,[6]; at 100.0 µM,69%
same,growth inhibition,[7]; [17],2%
same,growth inhibition,[7]; [18],96% (active)
same,growth inhibition,[7]; at 50.0 µM,98.9% (active)
same,growth inhibition,[8]; at 1.2 µM,-6%
same,growth inhibition,[8]; at 3.7 µM,-14%
same,growth inhibition,[8]; at 11.0 µM,-12%
same,growth inhibition,[8]; at 33.0 µM,8%
same,growth inhibition,[8]; at 100.0 µM,47%
same,growth inhibition,[9]; [17],42%
same,growth inhibition,[9]; [18],98% (active)
same,growth inhibition,[9]; at 50.0 µM,98.5% (active)
same,growth inhibition,[10]; at 1.2 µM,-8%
same,growth inhibition,[10]; at 3.7 µM,-8%
same,growth inhibition,[10]; [17],97% (active)
same,growth inhibition,[10]; at 11.0 µM,-7%
same,growth inhibition,[10]; at 33.0 µM,11%
same,growth inhibition,[10]; [18],99% (active)
same,growth inhibition,[10]; at 50.0 µM,98.8% (active)
same,growth inhibition,[10]; at 100.0 µM,12%
same,growth inhibition,[11]; at 1.2 µM,-3%
same,growth inhibition,[11]; at 3.7 µM,-3%
same,growth inhibition,[11]; at 11.0 µM,7%
same,growth inhibition,[11]; at 33.0 µM,60%
same,growth inhibition,[11]; at 100.0 µM,82% (active)
same,growth inhibition,[12]; at 1.2 µM,-1%
same,growth inhibition,[12]; at 3.7 µM,1%
same,growth inhibition,[12]; at 11.0 µM,8%
same,growth inhibition,[12]; at 33.0 µM,52%
same,growth inhibition,[12]; at 100.0 µM,75% (active)
same,growth inhibition,[13]; at 1.2 µM,2%
same,growth inhibition,[13]; at 3.7 µM,11%
same,growth inhibition,[13]; at 11.0 µM,32%
same,growth inhibition,[13]; at 33.0 µM,72% (active)
same,growth inhibition,[13]; at 100.0 µM,89% (active)
same,growth inhibition,[14]; [17],20%
same,growth inhibition,[14]; [18],98% (active)
same,growth inhibition,[14]; at 50.0 µM,98.3% (active)
same,growth inhibition,[15]; at 1.2 µM,0%
same,growth inhibition,[15]; at 3.7 µM,5%
same,growth inhibition,[15]; at 11.0 µM,21%
same,growth inhibition,[15]; at 33.0 µM,56%
same,growth inhibition,[15]; at 100.0 µM,69%
CN(N=O)N1C(=O)SCC(c2ccccc2)(c2ccccc2)C1=O,growth inhibition,[1]; at 1.2 µM,-2%
same,growth inhibition,[1]; at 3.7 µM,1%
same,growth inhibition,[1]; at 11.0 µM,6%
same,growth inhibition,[1]; at 33.0 µM,16%
same,growth inhibition,[1]; at 100.0 µM,42%
same,growth inhibition,[16]; at 1.2 µM,-3%
same,growth inhibition,[16]; at 3.7 µM,-5%
same,growth inhibition,[16]; at 11.0 µM,-3%
same,growth inhibition,[16]; at 33.0 µM,-3%
same,growth inhibition,[16]; at 100.0 µM,4%
same,growth inhibition,[3]; at 1.2 µM,-1%
same,growth inhibition,[3]; at 3.7 µM,1%
same,growth inhibition,[3]; at 11.0 µM,1%
same,growth inhibition,[3]; at 33.0 µM,-1%
same,growth inhibition,[3]; at 100.0 µM,3%
same,growth inhibition,[4]; at 1.2 µM,3%
same,growth inhibition,[4]; at 3.7 µM,4%
same,growth inhibition,[4]; [17],-26%
same,growth inhibition,[4]; at 11.0 µM,13%
same,growth inhibition,[4]; at 33.0 µM,11%
same,growth inhibition,[4]; [18],66%
same,growth inhibition,[4]; at 50.0 µM,56%
same,growth inhibition,[4]; at 100.0 µM,37%
same,growth inhibition,[5]; at 1.2 µM,0%
same,growth inhibition,[5]; at 3.7 µM,1%
same,growth inhibition,[5]; [17],10%
same,growth inhibition,[5]; at 11.0 µM,1%
same,growth inhibition,[5]; at 33.0 µM,5%
same,growth inhibition,[5]; [18],40%
same,growth inhibition,[5]; at 50.0 µM,32.2%
same,growth inhibition,[5]; at 100.0 µM,27%
same,growth inhibition,[6]; at 1.2 µM,1%
same,growth inhibition,[6]; at 3.7 µM,-5%
same,growth inhibition,[6]; at 11.0 µM,-3%
same,growth inhibition,[6]; at 33.0 µM,-10%
same,growth inhibition,[6]; at 100.0 µM,-4%
same,growth inhibition,[7]; [17],9%
same,growth inhibition,[7]; [18],64%
same,growth inhibition,[7]; at 50.0 µM,48.5%
same,growth inhibition,[8]; at 1.2 µM,-1%
same,growth inhibition,[8]; at 3.7 µM,4%
same,growth inhibition,[8]; at 11.0 µM,4%
same,growth inhibition,[8]; at 33.0 µM,2%
same,growth inhibition,[8]; at 100.0 µM,9%
same,growth inhibition,[9]; [17],-26%
same,growth inhibition,[9]; [18],16%
same,growth inhibition,[9]; at 50.0 µM,10.7%
same,growth inhibition,[10]; at 1.2 µM,-2%
same,growth inhibition,[10]; at 3.7 µM,1%
same,growth inhibition,[10]; [17],3%
same,growth inhibition,[10]; at 11.0 µM,12%
same,growth inhibition,[10]; at 33.0 µM,15%
same,growth inhibition,[10]; [18],70% (active)
same,growth inhibition,[10]; at 50.0 µM,66.2%
same,growth inhibition,[10]; at 100.0 µM,26%
same,growth inhibition,[11]; at 1.2 µM,-1%
same,growth inhibition,[11]; at 3.7 µM,-1%
same,growth inhibition,[11]; at 11.0 µM,-1%
same,growth inhibition,[11]; at 33.0 µM,1%
same,growth inhibition,[11]; at 100.0 µM,11%
